# Results filed as inconclusive are left out. Activity calls are given as the source filed them. The calls were made as follows: active = hit-call score of the fitted dose curve at least 0.9, where 1 is the maximum; inconclusive = response in the unintended direction; inactive = score below 0.9.
# Tested on: Brachyury (BRA), TBXT (gene 6862)
# Test: CCTE_Deisenroth_DEVTOX-GLR_Ecto_BRA: CCTE's DevTox GLR-Ecto Assay Evaluation of Brachyury (BRA) Protein Expression, Deisenroth Lab
# Protocol: CCTE_Deisenroth_DEVTOX-GLR_Ecto assay is a cell-based, multiplex-readout assay that uses RUES2-GLR, a human pluripotent cell line, with measurements taken at 48 hours after chemical dosing in a 384-well microplateCCTE_Deisenroth_DEVTOX-GLR_Ecto_BRA is 1 of 4 assay components calculated from the CCTE_Deisenroth_DEVTOX-GLR_Ecto assay and it measures an the percentage of cells in an mesoderm state. Using a type of inducible fluorescent protein reporter, gain-of-signal activity can be used to understand changes in gene expression with fluorescent microscopy. The percentage of BRA+ cells are determined by calculating the number of BRA+ cells divided by the cell count. To generalize the intended target to other relatable targets, this assay component is annotated to the transcription factor intended target family, where the subfamily is T-box protein.Data from the assay component CCTE_Deisenroth_DEVTOX-GLR_Ecto_BRA was analyzed as 1 assay endpoint. The endpoint is the percent BRA+ cell population minus the 0.2% DMSO control in the CCTE_Deisenroth_DEVTOX-GLR_Ecto assay. Furthermore, this assay endpoint can be referred to as a secondary readout, because this assay has produced multiple assay endpoints where this one serves as a measure of mesoderm differentiation.
# All assay protocols are aligned to the DevTox GLR-Endo assay workflow (Gamble 2022). Cells are seeded into 384-well microplates for 24 hours prior to initiating differentiation in defined media for a total duration of 48 hours. A total of two chemical exposures are administered in 24-hour intervals during the 48-hour differentiation period. At the assay termination point, cells are fixed and stained with a fluorescent dye demarcating the nucleus. High-content imaging is used to acquire brightfield and fluorescent channel images across 5 fields per well. Cell identification and mean biomarker fluorescence intensities are calculated with image analysis software to determine the total cell counts for viability assessment and the biomarker expression frequency for each lineage-dependent assay. A typical experimental design tests a 10-point concentration series (1 nM - 200 uM) for 28 compounds in single technical replicate. Assay plate controls include non-differentiated pluripotent cells (baseline control), lineage-specific differentiated cells (differentiation control), and DMSO solvent exposed differentiated cells (solvent control). Experiments typically comprise a minimum of four experimental replicates (n=4).
Compound,AC50,outcome
CC1=C(/C=C/C(C)=C/C=C/C(C)=C/C(=O)O)C(C)(C)CCC1,142 µM (active),–
O=C1NS(=O)(=O)c2ccccc21,–,inactive
CC(C)(c1ccc(O)cc1)c1ccc(O)cc1,–,inactive
O=C1NC(=O)C(c2ccccc2)(c2ccccc2)N1,–,inactive
CS(=O)(=O)OCCCCOS(C)(=O)=O,–,inactive
CC/C(=C(/CC)c1ccc(O)cc1)c1ccc(O)cc1,–,inactive
CC(=O)Nc1ccc(O)cc1,–,inactive
CC1(C)S[C@@H]2[C@H](NC(=O)Cc3ccccc3)C(=O)N2[C@H]1C(=O)O,–,inactive
CN(Cc1cnc2nc(N)nc(N)c2n1)c1ccc(C(=O)N[C@@H](CCC(=O)O)C(=O)O)cc1,–,inactive
CCN(CC)CCNC(=O)c1c(C)[nH]c(/C=C2\C(=O)Nc3ccc(F)cc32)c1C,1.12 µM (active),–
Nc1nc2ncc(CNc3ccc(C(=O)N[C@@H](CCC(=O)O)C(=O)O)cc3)nc2c(=O)[nH]1,–,inactive
O=c1[nH]cc(F)c(=O)[nH]1,1.95 µM (active),–
Nc1cccc2c1C(=O)N(C1CCC(=O)NC1=O)C2=O (stereo not given),39.1 µM (active),–
CCCC(CCC)C(=O)O,–,inactive
CC1=C(/C=C/C(C)=C/C=C/C(C)=C\C(=O)O)C(C)(C)CCC1,143 µM (active),–

# From PubChem BioAssay AID2284425 (EPA ToxCast)
